Source: PubChem
MITF inh – human MITF inhibition, primary screen; AlphaScreen MITF homodimerization, bead proximity signal; 650,000 compounds, 0.91% hits; inhibition, % at 2.6 µM; in the data active means inhibition above about 50%;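 further: 0% = vehicle wells with protein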
GPR151 ag – activators of human GPR151; Q8TDV0; PathHunter beta-arrestin GPR151 cells, luminescence; activation, % at 11.2 µM; 650,000 compounds, 1% hits; AID 1508602; in the data active means activation above about 4.9%;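 further: 0% = median of compound wells and 100% = cells with positive control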
FBW7 activator – human FBW7 E3 ligase activation, primary screen; Q969H0; AlphaScreen FBW7–phospho-cyclin E peptide binding, activator screen; normalized activity (activation), % at 26.1 µM; 650,000 compounds, 0.13% hits; AID 1259310; in the data active means normalized activity above about 1.9%;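 further: purified mutant Fbw7 with reduced substrate affinity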
TEAD-YAP inh – TEAD-YAP interaction inhibition. 640,000 compounds, 1.4% hits. inhibition, % at 9.12 µM. HEK-TIYL cells, TEAD-Gal4/YAP UAS-luciferase luminescence; in the data active means inhibition above about 32%;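 further: 0% = median of test compound wells and 100% = reference inhibitor wells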
GPR151 confirm – confirmation of human GPR151 activators | shares compounds with GPR151 ag | GPR151 PathHunter beta-arrestin cells, luminescence, 90 min; % of EA-reagent control over plate median | activation, % at 11.2 µM | 6,700 tested, under 10 active | AID 1508609;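 active means mean percent activation across replicates above the confirmation screen cutoff of 4.91%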
GPR119 ag – activates human GPR119 in a GPR151 counter-screen. shares compounds with GPR151 ag. activation, % at 11.2 µM. AID 1508611. GPR119 PathHunter beta-arrestin cells, luminescence, 90 min; 0 = compound-well median, 100 = enzyme-acceptor control. 6,700 compounds, 0.3% hits;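 active means mean percent activation in the counterscreen above 29.09%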;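 further: counterscreen on off-target GPR119 to flag nonselective hits from the GPR151 activator screen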
Target sequence (Q8TDV5 whole entry, looked up): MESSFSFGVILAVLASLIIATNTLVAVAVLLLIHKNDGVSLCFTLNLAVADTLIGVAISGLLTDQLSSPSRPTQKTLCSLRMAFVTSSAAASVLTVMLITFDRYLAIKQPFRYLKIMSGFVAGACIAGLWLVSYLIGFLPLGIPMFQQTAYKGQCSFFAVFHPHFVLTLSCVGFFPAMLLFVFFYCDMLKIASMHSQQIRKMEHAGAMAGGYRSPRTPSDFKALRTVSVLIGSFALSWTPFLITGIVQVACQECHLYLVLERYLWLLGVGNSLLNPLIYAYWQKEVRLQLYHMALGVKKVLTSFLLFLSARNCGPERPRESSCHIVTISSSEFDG
* hit, by the source's call; · = no result shown. In the library only some 3.5% were active in any assay of this set; here they are far more common.

SMILES	MITF inh	GPR151 ag	FBW7 activator	TEAD-YAP inh	GPR151 confirm	GPR119 ag
Cn1cc(-c2cnc3c(n2)[nH]c(=O)n3CC2CC2)cn1	21.8	7.7*	0.2	5.1	0.7	7.8
CCOC(=O)c1sc2nc(SCC(=O)c3ccc(Cl)cc3)n(Cc3cccs3)c(=O)c2c1C	-11.6	5.1*	0.0	9.7	1.2	7.8
CCNC(=S)NNC(=O)c1ccc(NC(=O)CC#N)cc1	-6.5	-1.2	-0.2	-0.5	·	·
CCOC(=O)c1ccccc1NC(=O)c1cnc(N2CCN(c3ccccn3)CC2)c2ccccc12	-5.6	-0.4	0.0	9.4	·	·
COc1ccc2cc(C(=O)Nc3cccc(C(=O)O)c3)c(=O)oc2c1	5.5	-0.1	0.1	-78.3	·	·
COc1cc2[nH]c(=O)n(/N=C/c3ccc(OCC(=O)O)c(OC)c3)c(=O)c2cc1OC	-2.9	0.0	0.0	2.1	·	·
Cc1ccc(C(=O)Nc2ccc3oc(-c4ccncc4)nc3c2)cc1C	-2.3	4.9*	0.1	0.2	1.0	16.0
O=C(NCCN1CCOCC1)C1CCN(c2ccc(NCc3cccnc3)nn2)CC1	4.0	6.1*	0.1	8.7	-0.4	4.3
O=C1OC(/C=C/c2ccccc2)=NC/1=C\c1cccc2ccccc12	10.9	-0.3	0.0	2.9	·	·
CCN(CC)CCCNC(=O)c1[nH]c(C)c(C(C)=O)c1C	3.1	0.2	-0.1	0.4	·	·
COc1ccc2[nH]c3ccc([N+](=O)[O-])cc3c(=O)c2c1	-7.0	5.7*	0.1	12.5	-0.2	-4.7
CCCN(CCC)C(=O)Cc1ccc(Br)cc1	23.7	8.4*	0.6	-1.2	-0.5	5.1
COc1cccc(C(=O)N2CCN(Cc3cc(OC)c(OC)c(OC)c3)CC2)c1	48.5	1.4	-0.3	-5.8	·	·
COCCn1c(SCC(=O)N2CC(=O)Nc3ccccc32)nnc1-c1ccoc1C	0.2	7.6*	0.1	-13.9	1.4	5.0
COc1cccc(N2C(=O)/C(=C/c3ccc([N+](=O)[O-])s3)C(=O)NC2=S)c1	22.2	-1.5	0.8	6.7	·	·
CC(C(=O)N/N=C/c1ccccc1O)n1nnc2ccccc21 (configuration not stated)	28.8	-0.8	-0.5	3.0	·	·
CCOc1ccc(C2C(C(=O)OCCSCC)=C(C)NC3=C2C(=O)C(C(=O)OC)C(C)C3)cc1 (configuration not stated)	6.7	-1.3	0.7	12.1	·	·
CCOc1ccc(S(=O)(=O)N(CC(=O)NCc2ccccc2C)c2ccccc2)cc1	-4.2	1.5	-0.2	-2.5	·	·
c1ccc(-n2cnc3c(NCc4cccnc4)nc(N4CCN(c5ccccn5)CC4)nc32)cc1	17.9	-2.5	0.2	25.8	·	·
Cc1cc(C)c(S(=O)(=O)Nc2ccc(Cl)c([N+](=O)[O-])c2)c(C)c1	12.2	2.5	0.1	2.0	·	·
O=C(NCC1CCCO1)c1c(S)n(-c2ccc(F)cc2)c2cccc[n+]12 (configuration not stated)	-5.9	0.4	-0.2	-1.7	·	·
O=C1NC(c2ccccc2)=NC1(NS(=O)(=O)c1ccc(Cl)cc1)C(F)(F)F (configuration not stated)	9.4	6.9*	0.3	-1.8	0.1	2.7
COC(=O)C1=CN(CC2CCCO2)C=C(C(=O)OC)C1c1ccc2c(c1)OCO2 (configuration not stated)	4.9	-0.2	0.0	4.2	·	·
CC(O)CNCC(O)COc1cc(Cl)ccc1Cl (configuration not stated)	-8.3	0.1	-0.1	-3.4	·	·
COc1ccc(C(=O)CSc2ncnc3c2nnn3Cc2ccccc2)cc1	14.0	-1.7	0.0	4.4	·	·
SMILES	MITF inh	GPR151 ag	FBW7 activator	TEAD-YAP inh	GPR151 confirm	GPR119 ag
O=C(CSc1nnc(-c2ccccc2)o1)c1ccc2c(c1)OCCO2	-9.1	-0.8	-0.1	-6.3	·	·
CCN(CC)CCCNC(=O)C1c2ccccc2C(=O)N(Cc2ccc(F)cc2)C1c1ccc(OC)cc1 (configuration not stated)	2.0	-0.2	-0.1	5.4	·	·
Cc1noc(C)c1CC(=O)N1CCOc2ccc(C(O)c3ccccn3)cc2C1 (configuration not stated)	7.7	0.0	0.0	-3.9	·	·
CCCn1nnc(NC(=O)C(C)Oc2ccc(Cl)cc2Cl)n1 (configuration not stated)	6.3	4.9*	0.1	6.9	-0.2	-8.1
O=[N+]([O-])c1ccccc1S(=O)(=O)N1CCN(CC2CC=CCC2)CC1 (configuration not stated)	31.1	0.5	-0.2	1.6	·	·
CCC(C)C(=O)N1CCC(n2nccc2NC(=O)Nc2cccc(F)c2)CC1 (configuration not stated)	13.0	6.6*	0.1	-24.4	-0.4	-9.6
CC1=C(C(=O)OCCOc2ccccc2)C(c2cccc(O)c2)C2=C(CC(c3ccccc3)CC2=O)N1 (configuration not stated)	7.9	14.1*	1.8	6.2	0.2	7.9
CC(C)OC(=O)c1ccc(SCC2CCCO2)c([N+](=O)[O-])c1 (configuration not stated)	-2.0	9.0*	-0.3	-25.0	-0.3	-7.4
Cc1ccc(/C=C2\C(=O)NC(=O)N(c3cccc(Br)c3)C2=O)cc1[N+](=O)[O-]	-3.7	5.1*	0.1	8.1	0.4	12.4
CC12CN3CC(C)(CN(C1)C3c1ccccc1Cl)C2 (configuration not stated)	9.2	5.5*	-0.1	5.0	-0.7	-5.2
CCC(C)NC(=O)C1C2C(=O)N(Cc3ccccc3)CC23C=CC1(C)O3 (configuration not stated)	9.1	8.7*	-0.1	7.7	-0.5	-7.9
CC(=O)Oc1ccc(C(=O)Nc2cccc(C(=O)NC(C)(C)C)c2)cc1	-0.6	1.6	-0.1	11.7	·	·
O=P(Nc1ccccc1)(c1ccccc1)c1ccccc1	-10.7	0.7	-0.1	4.9	·	·
O=[N+]([O-])c1ccc(/C=N/NC2=Nc3cccc4cccc2c34)cc1	3.6	6.3*	-0.1	-26.7	-0.1	2.9
Cc1cccnc1NC(c1ccc(C(F)(F)F)cc1)c1c(C)[nH]c2ccccc12 (configuration not stated)	4.8	0.1	-0.1	-6.9	·	·
O=C(NCCOc1ccccc1)c1ccnc(-c2csc3ccccc23)c1	-15.9	4.9*	-0.1	6.3	0.6	-2.4
COc1ccccc1-n1c(O)c(C=Nc2cccc(C)c2)c(=O)[nH]c1=S	20.4	5.1*	0.1	4.8	-0.7	-0.1
CCCCCC(=O)Nc1ccc(N2CCN(CC)CC2)cc1	6.7	10.8*	0.0	-13.8	0.3	0.4
CN(C)S(=O)(=O)NCc1ccc2[nH]c3c(c2c1)CCCC3	-0.8	-1.5	-0.1	-10.3	·	·
CCC(=O)NC(c1nnc2n1CCN(Cc1ccc(C)c(C)c1)CC2)C(C)C (configuration not stated)	-5.7	9.8*	-0.1	13.3	0.5	5.3
NC(=O)C1(N2CCCCC2)CCN(C(=O)NCc2ccccc2)CC1	2.6	1.0	-0.1	-2.9	·	·
C=CCOC(=O)C1=C(C)OC(N)=C(C#N)C1c1ccccc1 (configuration not stated)	10.6	-0.5	0.0	4.5	·	·
COC(=O)c1ccccc1OCCOCCOc1cccc2cccnc12	1.3	0.7	0.1	-6.9	·	·
COc1cc(C)nc(N2CCC(C(N)=O)CC2)n1	-7.3	5.2*	0.1	-0.2	0.1	0.4
COC(=O)Cn1c(C(F)(F)F)nc2c(Br)cc(C)cc2c1=O	-4.9	-1.1	0.0	-3.5	·	·
CC(=O)Nc1ccc(Nc2nc(-c3ccc(C(=O)NC4CC4)cc3)nc3nc[nH]c23)cc1	-2.3	7.8*	0.2	-7.1	2.5	-11.2
